Only some compounds are listed: those with a hit (about 0.45% of all), similar ones and a draw of the others.
sEH act = increases human soluble epoxide hydrolase activity | P34913 | actives 0.04% (n = 91,000) | activation, % at 2 µM | purified human sEH enzymatic activity, activator screen | AID 717; in the data active = activation above about 37%
Smad3 FoxH1 inh = blocks human Smad3 binding to FoxH1 peptide; P84022; TR-FRET Smad3/Dy647-FoxH1 peptide binding, europium anti-His; inhibition, % at 25 µM; actives 0.29% (n = 88,000); AID 630;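 active = compounds that reduce the energy-transfer binding signal between the protein and its labelled peptide by more than half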
Target sequence (P84022 whole entry, looked up): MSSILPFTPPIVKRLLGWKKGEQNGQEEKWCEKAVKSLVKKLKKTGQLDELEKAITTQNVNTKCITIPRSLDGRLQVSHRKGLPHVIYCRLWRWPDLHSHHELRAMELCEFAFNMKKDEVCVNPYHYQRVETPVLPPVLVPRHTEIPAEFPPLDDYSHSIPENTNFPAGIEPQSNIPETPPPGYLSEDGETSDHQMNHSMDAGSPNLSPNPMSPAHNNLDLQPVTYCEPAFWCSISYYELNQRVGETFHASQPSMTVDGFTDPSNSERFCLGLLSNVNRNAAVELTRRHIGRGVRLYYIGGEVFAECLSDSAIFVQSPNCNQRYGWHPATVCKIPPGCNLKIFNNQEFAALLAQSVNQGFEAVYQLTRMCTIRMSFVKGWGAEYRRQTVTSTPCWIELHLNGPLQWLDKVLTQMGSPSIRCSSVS
sEH inh = soluble epoxide hydrolase (human) inhibition; recombinant human sEH enzymatic activity assay; inhibition, % at 2 µM; actives 0.34% (n = 91,000); AID 707; in the data active = inhibition above about 80%
Large screens that a line does not name were inactive; [ ] = another dose, or the depositor's remark.

CC(=O)/C(=C\c1ccccc1F)C(=O)c1ccccc1	none (no result: sEH act, sEH inh)
N#C/C(=C\Nc1ccccn1)C(=O)c1ccco1	none (no result: sEH act, sEH inh)
O=C(C[n+]1ccc2ccccc2c1)c1ccc2ccc3ccccc3c2c1	Smad3 FoxH1 inh 81.3 (no result: sEH act, sEH inh)
CC(=O)c1cccc(NC(=O)NC2CCCCC2)c1	none
O=C(CN1C(=O)c2ccccc2S1(=O)=O)Nc1ccc(S(=O)(=O)N2CCCC2)cc1	none
O=C(NCCc1ccccc1)NC1CCCCC1	sEH inh 82.5
O=C(O)CC[C@@H](C(=O)O)N1C(=O)[C@@H]2[C@@H]3CC[C@@H](C3)[C@@H]2C1=O	none (no result: sEH act, sEH inh)
CC(=NCC(=O)O)c1ccccc1	none (no result: sEH act, sEH inh)
COc1cc(/C=c2\sc3nc(-c4ccncc4)nn3c2=O)ccc1OC(C)=O	Smad3 FoxH1 inh 83.8[fluorescence artefact?]
CS[C@@]12C(=O)C[C@@]3(C)[C@@H](CC[C@@]3(O)C(=O)CO)[C@H]1CCC1=CC(=O)CC[C@]12C	none (no result: sEH act, sEH inh)
O=C(NCc1ccccc1)NC1CCCCC1	none
Cc1cc(OCc2nc(N)nc(N)c2-c2ccc(Cl)c(Cl)c2)ccc1[N+](=O)[O-]	Smad3 FoxH1 inh 55.8 (no result: sEH act, sEH inh)
C[n+]1cccc(/C=C/c2ccc3cccc(O)c3n2)c1	none (no result: sEH act, sEH inh)
NC(=O)NCCS[C@H]1CCCC[C@@H]1O	none (no result: sEH act, sEH inh)
O=C(Nc1ccc(Cl)cc1)NC1CCCCC1	none (no result: sEH act, sEH inh)
C(/C=C/c1ccccc1)=Nc1ccc2c(c1)Cc1ccccc1-2	none (no result: sEH act, sEH inh)
O=C(Nc1cccc(C(F)(F)F)c1)NC1CCCCC1	sEH inh 94.4
C=CCN1C(=O)CSc2ccc(C(=O)NCCC3=CCCCC3)cc21	sEH inh 88.8
Cc1ccc(C(=O)C[n+]2cccc3ccccc32)cc1	none (no result: Smad3 FoxH1 inh)
C=CCNC(=O)Nc1ccc2oc(C)nc2c1	none
COc1ccc2c(c1)[n+]([O-])c(/C(C)=N/NC(N)=S)c(C)[n+]2[O-]	Smad3 FoxH1 inh 66.3 (no result: sEH act, sEH inh)
CC1CCCN(S(=O)(=O)c2ccc(NC(=O)c3cccc(-n4cnnn4)c3)cc2)C1 (stereo not drawn)	sEH inh 95.8
O=C(O)CC12C[C@@H]3C[C@@H](CC(O)(C3)C1)C2	none (no result: sEH act, sEH inh)
c1cc2c(cc1C(N1CCNCC1)N1CCNCC1)OCO2	none (no result: sEH act, sEH inh)
C[C@@]1(CO)[C@H](O)CC[C@]2(C)[C@@H]1CC[C@H]1C[C@H]3C[C@]12CC[C@@]3(O)COC(=O)CN	none (no result: sEH act, sEH inh)
CC1=CC(c2ccc(Cl)cc2)n2nc(NC(=O)c3ccccc3)nc2N1 (stereo not drawn)	none
CC(=O)[C@H]1CC[C@@H]2[C@]1(C)CC=C1[C@@]23C=C[C@@]2(C[C@H](O)CC[C@@]12C)[C@H](C(=O)O)[C@@H]3C(=O)O	none (no result: sEH act, sEH inh)
NC(=O)NCCC1=CCCCC1	none (no result: Smad3 FoxH1 inh)
O=C(O)[C@@H]1[C@H](C(=O)Nc2ncccn2)[C@@H]2C=C[C@H]1O2	none (no result: sEH act, sEH inh)
CCc1nc(N)nc(N)c1-c1ccc(Cl)cc1	none (no result: sEH act, sEH inh)
C/C(N[O-])=C(\C)[N+]([O-])=[Co].C/C(N[O-])=C(\C)[N+]([O-])=[Co].CC(=N\[O-])/C(C)=N/[O-].CC(=N\[O-])/C(C)=N/[O-].[CH3-].[CH3-]	none (no result: sEH act, sEH inh)
COc1ccc(/C(C)=N/NC(=O)c2nc(C)cc(C)n2)cc1	none
O=C(Nc1ccc(OC(F)F)cc1)Nc1cccc(C(F)(F)F)c1	sEH inh 86.5
O=C(NCCC1=CCCCC1)c1ccc(Cl)c(S(=O)(=O)N2CCOCC2)c1	sEH inh 94.1
Cc1ccc(S(=O)(=O)O[C@@H]2[C@@H]3OC(C)(C)O[C@@H]3O[C@@H]2[C@@H]2COC(C)(C)O2)cc1	none (no result: sEH act, sEH inh)
Cc1c(Cl)c([N+](=O)[O-])nn1Cc1ccc(C(=O)N/N=C\c2cccc(Br)c2)o1	sEH inh 95.6 (no result: Smad3 FoxH1 inh)
O=C(NCCC1=CCCCC1)NC1CCCCC1	sEH inh 94.4 (no result: Smad3 FoxH1 inh)
NC(=O)[C@H]1CCCN1Cc1ccc2c(c1)OCO2	none (no result: sEH act, sEH inh)
O=C(CN1C(=O)c2ccccc2S1(=O)=O)Nc1ccc(S(=O)(=O)N2CCCCC2)cc1	sEH inh 83.1
OC[C@@H]1O[C@H](n2cnc3c(/C=C(\O)c4ccccc4)ncnc32)[C@H](O)[C@H]1O	none (no result: sEH act, sEH inh)
O=C(O)c1ccc(NS(=O)(=O)Cc2ccccc2)cc1	none (no result: sEH act, sEH inh)
O=C(O)C1C2CCC(O2)C1C(=O)Nc1cnn(Cc2ccccc2)c1 (stereo not drawn)	none
O=C(NCCC(c1ccccc1)c1ccccc1)c1ccc(Br)o1	sEH inh 97.0
O=C(O)CCNC(=O)c1ccc(Br)o1	none (no result: sEH act, sEH inh)
O=C(Nc1ccccc1)Nc1ccc(S(=O)(=O)N2CCCCC2)cc1	sEH inh 92.1
Cc1ccc(N2CC(C(N)=O)CC2=O)cc1C (stereo not drawn)	none
Cn1c(COc2ccccc2)nnc1SCc1nc2ccccc2[nH]1	Smad3 FoxH1 inh 94.0
COC(=O)[C@H](C)NC(=O)Nc1cccc(C(F)(F)F)c1	none
Cc1nc2cc(NC(=O)NCCC3=CCCCC3)ccc2o1	sEH inh 81.3
O=C(NC12CC3CC(CC(C3)C1)C2)C1CCCN1C(=O)NC1CCCCC1 (stereo not drawn)	none
O=C1c2ccccc2C(=O)c2c(NC3CCCCC3)ccc(Nc3ccc(S(=O)(=O)O)cc3)c21	none (no result: sEH act, sEH inh)
Oc1c(Cl)cc(CN(Cc2cc(Cl)c(O)c(Cl)c2)C2CCCCC2)cc1Cl	none (no result: sEH act, sEH inh)
C=CCN1C(=O)CSc2ccc(C(=O)NCc3ccco3)cc21	none (no result: sEH act, sEH inh)
O=C(O)[C@@H]1O[C@H]1C(=O)O	none (no result: sEH act, sEH inh)
CC(=O)Nc1nc2n(n1)C(c1ccc(Cl)cc1)C=C(C)N2 (stereo not drawn)	Smad3 FoxH1 inh 63.3 (no result: sEH act, sEH inh)
O=C(Nc1ccc(S(=O)(=O)N2CCCCC2)cc1)c1ccccc1Cl	none
O=C(Nc1ccc2c(c1)nc1n2CCN(C2CCCCC2)C1)c1ccco1	none (no result: sEH act, sEH inh)
CC(=O)Oc1cccc(/C=c2\sc3nc(-c4ccco4)nn3c2=O)c1	none
CC1CCCCN1C(=O)NC12CC3CC(CC(C3)C1)C2 (stereo not drawn)	sEH inh 87.4
CN(C)CN1C(=O)S/C(=C2\C(=O)N(CN(C)C)c3ccccc32)C1=O	none (no result: sEH act, sEH inh)
CCn1c(COc2ccc(C)cc2)nnc1SCc1nc2ccccc2[nH]1	none
O=C(Nc1ccc2c(c1)nc1n2CCN(C2CCCCC2)C1)NC1CCCCC1	sEH inh 89.3 (no result: Smad3 FoxH1 inh)
Cc1cc(C)cc(NC(=O)c2ccc(Cn3nc(C)c(Cl)c3C)o2)c1	none
Cc1ccc(N2CC(C(N)=O)CC2=O)cc1 (stereo not drawn)	Smad3 FoxH1 inh 50.8
c1ccc2cc(-c3cc(-c4cc(-c5ccc6ccccc6c5)on4)no3)ccc2c1	none (no result: sEH act, sEH inh)
COc1cccc2c1[C@H](CO)N1[C@H](C#N)[C@H]3C[C@@H](C(=O)O)[C@@H]([C@@H]1C2)N3C	none (no result: sEH act, sEH inh)
O=C(c1nc2ccc([N+](=O)[O-])cc2[nH]c1=O)[C@@H](O)c1ccc2c(c1)OCO2	none (no result: sEH act, sEH inh)
Nc1nc(-c2cccnc2)cc(-c2cc(-c3cccnc3)nc(N)n2)n1	none (no result: sEH act, sEH inh)
CCCS(=O)(=O)O	none (no result: sEH act, sEH inh)
O=C(O)c1cncc(C(=O)O)c1	none (no result: sEH act, sEH inh)
C/C(N[O-])=C(\C)[N+]([O-])=[Co].CC(=N\[O-])/C(C)=N/[O-].C[CH-][C@@H](C)O.c1ccncc1	Smad3 FoxH1 inh 65.8 (no result: sEH act, sEH inh)
Cc1ccc(CSCCNC(=O)c2ccc(Cl)c(S(=O)(=O)N3CCOCC3)c2)cc1	none
O=C(Nc1ccc(F)c(F)c1)NC1CCCCC1	sEH inh 90.3
O=C(Nc1cnn(Cc2ccccc2)c1)NC12CC3CC(CC(C3)C1)C2	sEH inh 92.1 (no result: Smad3 FoxH1 inh)
CC1CCCCN1S(=O)(=O)c1ccc(NC(=O)c2cccc(-n3cnnn3)c2)cc1 (stereo not drawn)	none (no result: sEH act, sEH inh)
CN(C)CCN1C(=O)CC[C@@]2(C)C1=CC[C@H]1[C@H]2CC[C@@]2(C)[C@H]1CC[C@]2(C)O	none (no result: sEH act, sEH inh)
Nc1ccc(-c2ccc(Nc3cc(S(=O)(=O)O)c(N)c4c3C(=O)c3ccccc3C4=O)cc2)c(S(=O)(=O)O)c1	Smad3 FoxH1 inh 93.7 (no result: sEH act, sEH inh)
